Assay results taken from PubChem BioAssay (NCATS).
Results filed as inconclusive are left out. Where a call stands in place of a potency, no number is given. Unmarked numbers belong to inactive results. Active and inactive are the calls of the source. Calls follow the shape of the dose curve; as a rule, active = well fitted curve in the direction sought with a large enough effect; inconclusive = small, poorly fitted or top-dose-only effect, or another doubt; inactive = no such curve, though single readings can be large; an effect the other way counts as inactive or inconclusive.

Legend:
[1] = biological target: Rap guanine nucleotide exchange factor 3 (Homo sapiens) (UniProt O95398); experiment: Confirmatory qHTS for agonist of cAMP-regulated guanine nucleotide exchange factor 3 (EPAC1) (AID 1645881);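 also: EPAC1 catalysed release of BODIPY-GDP from Rap1B seen as fluorescence loss; nearly all actives have a fitted effect of over 75% in size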
Rap guanine nucleotide exchange factor 3 (Homo sapiens), sequence (O95398 whole entry, looked up): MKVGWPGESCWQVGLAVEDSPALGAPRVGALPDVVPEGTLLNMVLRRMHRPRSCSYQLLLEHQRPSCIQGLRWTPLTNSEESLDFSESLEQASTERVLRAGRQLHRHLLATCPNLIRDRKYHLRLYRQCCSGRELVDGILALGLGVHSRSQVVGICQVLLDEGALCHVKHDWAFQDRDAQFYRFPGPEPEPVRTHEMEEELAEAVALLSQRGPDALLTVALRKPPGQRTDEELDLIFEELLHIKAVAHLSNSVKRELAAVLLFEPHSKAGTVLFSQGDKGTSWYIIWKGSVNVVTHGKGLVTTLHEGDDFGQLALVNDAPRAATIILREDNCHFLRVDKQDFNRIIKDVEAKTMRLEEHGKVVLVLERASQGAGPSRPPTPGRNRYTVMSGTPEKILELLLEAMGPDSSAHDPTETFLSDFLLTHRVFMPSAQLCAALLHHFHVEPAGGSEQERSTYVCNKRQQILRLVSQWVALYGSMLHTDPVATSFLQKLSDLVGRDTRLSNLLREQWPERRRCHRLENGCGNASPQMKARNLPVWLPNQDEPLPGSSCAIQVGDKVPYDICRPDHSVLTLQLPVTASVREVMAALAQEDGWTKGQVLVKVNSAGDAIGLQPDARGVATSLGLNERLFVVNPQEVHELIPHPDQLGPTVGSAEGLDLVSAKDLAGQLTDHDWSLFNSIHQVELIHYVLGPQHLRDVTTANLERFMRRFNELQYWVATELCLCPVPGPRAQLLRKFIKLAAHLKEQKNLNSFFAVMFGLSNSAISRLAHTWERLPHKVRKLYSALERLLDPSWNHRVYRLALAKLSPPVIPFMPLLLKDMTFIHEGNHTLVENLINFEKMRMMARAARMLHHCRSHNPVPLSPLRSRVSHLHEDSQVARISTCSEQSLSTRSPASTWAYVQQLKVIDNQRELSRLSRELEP

[2] = biological target: Rap guanine nucleotide exchange factor 4 (Homo sapiens) (UniProt Q8WZA2); experiment: Confirmatory qHTS for agonist of cAMP-regulated guanine nucleotide exchange factor 4 (EPAC2) (AID 1645884);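 also: nucleotide exchange releases bodipy-GDP from Rap1 and this lowers its fluorescence; nearly all actives have a fitted effect of over 65% in size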
Rap guanine nucleotide exchange factor 4 (Homo sapiens), sequence (Q8WZA2 whole entry, looked up): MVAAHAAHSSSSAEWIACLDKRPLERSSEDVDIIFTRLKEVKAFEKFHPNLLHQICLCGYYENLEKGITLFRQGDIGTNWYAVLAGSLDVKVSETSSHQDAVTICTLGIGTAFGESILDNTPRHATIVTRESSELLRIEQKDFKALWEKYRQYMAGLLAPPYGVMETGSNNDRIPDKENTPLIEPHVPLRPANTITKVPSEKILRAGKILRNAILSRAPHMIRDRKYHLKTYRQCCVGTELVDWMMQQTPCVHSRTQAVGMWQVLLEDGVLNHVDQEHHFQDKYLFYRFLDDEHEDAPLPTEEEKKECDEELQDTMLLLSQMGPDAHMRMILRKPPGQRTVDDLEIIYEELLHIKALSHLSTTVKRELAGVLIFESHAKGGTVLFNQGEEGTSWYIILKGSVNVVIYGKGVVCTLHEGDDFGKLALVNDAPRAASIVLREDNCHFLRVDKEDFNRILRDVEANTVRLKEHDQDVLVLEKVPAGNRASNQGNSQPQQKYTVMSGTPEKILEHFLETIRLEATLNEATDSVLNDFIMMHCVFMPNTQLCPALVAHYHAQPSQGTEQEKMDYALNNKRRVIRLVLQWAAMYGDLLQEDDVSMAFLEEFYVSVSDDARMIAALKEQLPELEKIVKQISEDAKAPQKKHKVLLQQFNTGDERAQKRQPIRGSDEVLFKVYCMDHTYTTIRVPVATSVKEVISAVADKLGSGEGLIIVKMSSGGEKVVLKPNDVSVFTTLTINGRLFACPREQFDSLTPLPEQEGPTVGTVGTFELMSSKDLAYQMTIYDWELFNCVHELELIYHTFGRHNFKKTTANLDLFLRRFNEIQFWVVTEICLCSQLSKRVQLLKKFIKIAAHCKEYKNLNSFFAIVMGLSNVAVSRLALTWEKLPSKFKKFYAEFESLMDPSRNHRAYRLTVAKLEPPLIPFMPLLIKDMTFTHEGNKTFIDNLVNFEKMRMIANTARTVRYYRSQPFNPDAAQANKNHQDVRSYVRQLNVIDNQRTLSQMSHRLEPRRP

[3] = biological target: Rap guanine nucleotide exchange factor 4 (Homo sapiens) (UniProt Q8WZA2); experiment: Confirmatory qHTS for antagonist of cAMP-regulated guanine nucleotide exchange factor 4 (EPAC2) (AID 1645885); also: nearly all actives have a fitted effect of over 25% in size; also: potency is read from the fitted curve at half-maximal effect
[4] = biological target: Rap guanine nucleotide exchange factor 3 (Homo sapiens) (UniProt O95398); experiment: Counterscreen qHTS for antagonist of cAMP-regulated guanine nucleotide exchange factor 3 (EPAC1) (AID 1645888);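 also: fluorescence loss as bound BODIPY-GDP is released from Rap1B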
Summary of the method: (§1)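 Measured: fluorescence of BODIPY-GDP bound to Rap1B, which falls as exchange proceeds. Conditions include 50 uM competing GDP, 5 and 30 min reads, and a later cAMP challenge for antagonist detection.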

[5] = biological target: Rap guanine nucleotide exchange factor 3 (Homo sapiens) (UniProt O95398); experiment: Counterscreen qHTS for agonist of cAMP-regulated guanine nucleotide exchange factor 3 (EPAC1) (AID 1645889); also: nearly all actives have a fitted effect of over 40% in size
Summary of the method: as §1

[6] = biological target: Tyrosyl-DNA phosphodiesterase 1 (Homo sapiens) (UniProt Q9NUW8); experiment: Confirmation Assay for Inhibitors of Tyrosyl-DNA Phosphodiesterase (TDP1) (AID 489007); conditions: recombinant human TDP1 enzymatic activity, dose-response; also: potency is read from the fitted curve at half-maximal effect; nearly all actives have a fitted effect of over 40% in size
Tyrosyl-DNA phosphodiesterase 1 (Homo sapiens), sequence (Q9NUW8 whole entry, looked up): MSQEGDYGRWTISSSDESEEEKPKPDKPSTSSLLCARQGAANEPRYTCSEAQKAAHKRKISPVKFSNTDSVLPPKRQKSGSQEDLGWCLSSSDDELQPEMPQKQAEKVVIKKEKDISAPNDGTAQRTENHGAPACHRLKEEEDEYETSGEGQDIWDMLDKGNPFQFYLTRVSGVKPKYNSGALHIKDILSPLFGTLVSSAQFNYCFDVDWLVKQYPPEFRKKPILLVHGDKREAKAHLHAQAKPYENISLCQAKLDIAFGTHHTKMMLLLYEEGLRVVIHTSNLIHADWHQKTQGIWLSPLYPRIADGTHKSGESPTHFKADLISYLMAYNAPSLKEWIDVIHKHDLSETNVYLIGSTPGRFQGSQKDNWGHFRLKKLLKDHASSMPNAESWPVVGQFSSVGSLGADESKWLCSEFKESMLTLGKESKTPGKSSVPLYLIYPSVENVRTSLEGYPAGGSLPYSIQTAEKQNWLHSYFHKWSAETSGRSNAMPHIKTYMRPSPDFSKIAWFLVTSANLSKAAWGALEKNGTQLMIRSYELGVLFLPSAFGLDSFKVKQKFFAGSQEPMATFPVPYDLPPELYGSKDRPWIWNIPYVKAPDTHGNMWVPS
Summary of the method: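 Tdp1 1 nM + cpd, 15 min RT; add biotin/phosphotyrosine-FITC oligo 15 nM, 5 min RT; add AS donor/acceptor beads 10 ug/ml, 10 min RT; read AlphaScreen. No-enzyme wells = max signal.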

## Cc1cc(C=C2C(=O)NC(=S)NC2=O)c(C)n1C1CCCC1
[1]
  Potency: inactive
[2]
  Potency: inactive
[3]
  Potency: inactive
[4]
  outcome: inactive
[5]
  Potency: inactive

## Cn1cccc1/C=C1\C(=O)NC(=O)N(Cc2ccco2)C1=O
[6]
  Potency: 14.1 µM (active)
[1]
  Potency: inactive
[2]
  activation: 8.15% [at 17.1 µM, percent relative to cAMP agonist control]
[3]
  activity change, negative = inhibition: -7.91% [at 12.7 µM]
[4]
  activity change, negative = inhibition: -2.64% [at 30.8 µM]
[5]
  activation: 7.31% [at 30.8 µM]

## O=C1NCN(c2ccccc2)C12CCN(C(c1cc3ccccc3o1)c1nnnn1C1CCCCC1)CC2 (configuration not stated)
[1]
  Potency: inactive
[2]
  Potency: inactive
[4]
  outcome: inactive

## COc1ccc(-n2nnnc2C(c2ccccc2OC(F)(F)F)N2CCC(n3c(=O)[nH]c4ccccc43)CC2)cc1 (configuration not stated)
[1]
  Potency: inactive
[2]
  activation: 2.83% [at 17.1 µM, percent relative to cAMP agonist control]
[3]
  activity change, negative = inhibition: -5.88% [at 12.7 µM]
[5]
  activation: 2.08% [at 30.8 µM]

## Cc1cc2ccccn2c1C(C[N+](=O)[O-])c1c(F)cccc1Cl (configuration not stated)
[1]
  Potency: inactive
[2]
  Potency: inactive
[3]
  Potency: 15.1 µM (active)
[4]
  outcome: inactive

## COc1ccc(N2C(=O)/C(=C/C=C/c3ccccc3[N+](=O)[O-])C(=O)NC2=S)cc1
[1]
  Potency: inactive
[2]
  activation: 17.4% [at 17.1 µM, percent relative to cAMP agonist control]
[3]
  activity change, negative = inhibition: 0.334% [at 12.7 µM]
[4]
  activity change, negative = inhibition: 15.6% [at 30.8 µM]

## Cc1ccc(OCCn2cccc2/C=C2/C(=O)NC(=O)N(Cc3ccco3)C2=O)cc1
[1]
  Potency: inactive
[2]
  Potency: inactive
[3]
  Potency: inactive
[4]
  outcome: inactive

## COc1cc(/C=C/c2nc3ccccc3c(=O)n2-c2cccc(O)c2)ccc1O
[1]
  Potency: inactive
[2]
  Potency: inactive
[3]
  Potency: inactive
[4]
  outcome: inactive

## CCn1nc(/C=C/c2ccccc2)nc2c(=O)n(C)c(=O)nc1-2
[1]
  Potency: inactive
[2]
  Potency: inactive
[4]
  outcome: inactive

## Cc1cccc(C)c1-n1nnnc1C(c1ccccc1OC(F)(F)F)N1CCC(n2c(=O)[nH]c3ccccc32)CC1 (configuration not stated)
[1]
  Potency: inactive
[2]
  Potency: inactive
[3]
  Potency: inactive
[4]
  outcome: inactive
[5]
  Potency: inactive

## O=C1NC(=O)N(Cc2ccco2)C(=O)/C1=C/c1cccn1CCOc1ccccc1Cl
[1]
  Potency: inactive
[2]
  Potency: inactive
[3]
  Potency: inactive
[4]
  outcome: inactive
[5]
  Potency: inactive

## COCCNC(=O)c1c(N)n(CCC(C)C)c2nc3ccccc3nc12
[1]
  Potency: inactive
[2]
  activation: 10.8% [at 17.1 µM, percent relative to cAMP agonist control]
[3]
  activity change, negative = inhibition: -8.1% [at 12.7 µM]
[4]
  activity change, negative = inhibition: -2.48% [at 30.8 µM]
[5]
  activation: 26.5% [at 30.8 µM]
